GCN5L2 inh – inhibitors of human GCN5L2 histone acetyltransferase | Q92830 | GCN5L2 HAT assay, ThioGlo1 CoA-SH fluorescence | Potency, µM (top dose mostly 58.9 µM), inactives show top-dose activity change, negative = inhibition, most hits filed as inhibitors | hit rate 0.21% among 390,000
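GCN5L2 (20nM final) in 50mM HEPES, 0.1mM EDTA pH 7.5, 0.01% Tween-20 was preincubated 15 min at room temperature with compound, then given ThioGlo1 (50uM), H3(1-25) peptide (75uM) and acetyl-CoA (70uM); CoA-thiol fluorescence (Ex340/Em540) was read at 0 and 20 min.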
DT40 TDP1 CPT – DT40-hTDP1 cell growth loss with CPT | Potency, µM (highest dose often 46.2 µM), without a hit: top-dose activity change, negative = growth inhibition, most hits filed as inhibitors | chicken DT40 Tdp1-/-;hTDP1 cells + 20 nM CPT, ATP luminescence, 48 h | AID 686979 | hit rate 12% among 420,000; note: nearly all actives have a fitted effect of over 55% in size
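Cell growth measured by CellTiter-Glo luminescence after a minimum 48 h, 37 C compound exposure with 20 nM CPT in Tdp1-knockout DT40 cells stably expressing hTDP1, seeded 400/well; qHTS titration format.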
DT40 TDP1 no CPT – qHTS for Inhibitors of human tyrosyl-DNA phosphodiesterase 1 (TDP1): qHTS in cells in absence of CPT; DT40 Tdp1-/- hTDP1 cells, no CPT, ATP luminescence, 48 h; Potency, µM (top dose mostly 46.2 µM), for the others: at the top dose activity change, negative = growth inhibition, actives largely listed as inhibitors; hit rate 15% among 420,000; AID 686978, 2013; note: nearly all actives have a fitted effect of over 55% in size
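Growth kinetics read by CellTiter-Glo luminescence after ≥48 hr at 37 °C. Cells: DT40 Tdp1-/- stably carrying human TDP1, 400 per well, compound exposure in the absence of CPT (DMSO vehicle).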
PLK1 PBD block – blocks phosphopeptide binding to human PLK1 polo-box domain; hit rate 2.8% among 360,000; AID 720504; Plk1 PBD binding of FITC phosphopeptide, fluorescence polarization; Potency, µM, for inactives: max response, negative = inhibition, actives largely listed as inhibitors; note: series mostly up to about 57 µM; nearly all actives have a fitted effect of over 65% in size
TDP1 block – inhibitors of human tyrosyl-DNA phosphodiesterase TDP1. Q9NUW8. recombinant TDP1, AlphaScreen DNA substrate cleavage. Potency, µM (series often up to 130 µM), inactives show at the highest dose activity change, negative = inhibition, usual class: inhibitors. hit rate 0.28% among 350,000. AID 485290; note: nearly all actives have a fitted effect of over 40% in size
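Recombinant human Tdp1 (E. coli-expressed, 1 nM final) preincubated with compounds 15 min at room temperature, then 5'-biotin/3'-phosphotyrosine-FITC DNA substrate (15 nM final) added for 5 min. AlphaScreen beads (10 ug/ml final) added 10 min; cleavage lowers signal.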
VDR inhibitor – vitamin D3 receptor (human) inhibition | VDR-SRC2-3 peptide fluorescence polarization, 2 h | Potency, µM, without a hit: max response, negative = inhibition, actives largely listed as inhibitors | hit rate 0.93% among 400,000
Target sequence (P11473 whole entry, looked up): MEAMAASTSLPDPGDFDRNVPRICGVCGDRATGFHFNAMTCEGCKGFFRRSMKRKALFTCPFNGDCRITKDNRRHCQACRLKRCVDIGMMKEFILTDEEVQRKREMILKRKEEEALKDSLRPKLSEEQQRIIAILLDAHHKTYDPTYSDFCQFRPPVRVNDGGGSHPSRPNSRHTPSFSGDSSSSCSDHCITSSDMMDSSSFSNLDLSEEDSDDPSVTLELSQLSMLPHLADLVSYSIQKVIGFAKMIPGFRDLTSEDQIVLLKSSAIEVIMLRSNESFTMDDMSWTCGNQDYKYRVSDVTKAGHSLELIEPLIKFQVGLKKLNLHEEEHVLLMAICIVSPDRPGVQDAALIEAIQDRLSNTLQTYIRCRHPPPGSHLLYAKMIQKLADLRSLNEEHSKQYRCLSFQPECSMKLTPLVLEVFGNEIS
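After 23 nl compound addition and a short centrifugation, plates sat for 2 hours at ambient temperature; polarization of fluorescence then indicated loss of VDR binding to peptide SRC2-3.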
* marks the source's active call; other numbers are inactive results; ? = inconclusive; · = not tested or not shown; [ ] = another dose, or the depositor's remark. An excerpt weighted towards active compounds, which were near 18% of everything screened. Calls come from the whole dose curve; as a rule, active = well fitted curve in the direction sought with a large enough effect; inconclusive = small, poorly fitted or top-dose-only effect, or another doubt; inactive = no such curve, though single readings can be large; an effect the other way counts as inactive or inconclusive. % is set by controls: 0 for no effect and ±100 for the full control effect; potency is the fitted concentration of half-maximal effect.

SMILES	GCN5L2 inh	DT40 TDP1 CPT	DT40 TDP1 no CPT	PLK1 PBD block	TDP1 block	VDR inhibitor
O=C(c1ccccc1)N1CCN(c2ccc(NCc3ccc4c(c3)OCO4)cc2)CC1	-12%	15µM*	18µM*	6%	-10%	11%
COC(=O)c1ccccc1NC(=O)Cn1ncc2c(C)n(Cc3ccc(F)cc3)c(C)c2c1=O	-11%	21µM*	?	·	3%	16%
O=C(O)CCN1C(=O)/C(=C2\C(=O)N(Cc3ccccc3Cl)c3ccccc32)SC1=S	5%	·	·	·	·	·
COc1nc(-c2ccc(Cl)cc2)ccc1-c1noc(-c2ccco2)n1	4%	?	-11%	-3%	0%	11%
Cc1cc(O)c(CN(C)C)c2c1C(=O)/C(=C/c1ccco1)O2	-13%	?	-18%	-20%	·	-22%
CNC(=O)C[C@@H]1C(=O)N(c2ccc(Br)cc2)CC1(C)C	·	6%	-5%	-7%	·	·
COc1ccc(Nc2nc(N)c3cc(OC)c(OC)cc3n2)cc1	-9%	?	18µM*	·	-2%[12.3 µM]	8%
O=C(CCc1nnc(Cc2c[nH]c3ccccc23)o1)NCCC1CCCCO1 (stereo not drawn)	·	-12%	4%	-10%	·	·
COc1ccccc1-c1cc(-n2ccnc2)ncn1	-9%	-2%	-4%	·	·	-16%
CCOC(=O)c1c(C)[nH]c(C)c1C(=O)CSc1nc2ccccc2n1CCC#N	27%	4%	-30%	-3%	3%	-12%
Cn1cc(/C=C/c2ccnc3ccccc23)c2ccccc21	·	?	11µM*	·	·	·
CCCN(C(=O)C(=O)Nc1ccc2nc3n(c(=O)c2c1)CCCCC3)c1ccc(OCC)cc1	-4%	13µM*	13µM*	0%	-6%	-1%
O=C(CSc1nc2ccccc2s1)CSc1nc2ccccc2s1	2%	4%	-5%	-6%	-5%	20%
Cc1nc2ncnn2c(N2CCCC(C(=O)Nc3ccc4c(c3)CCC4)C2)c1C (stereo not drawn)	-10%	21µM*	23µM*	-2%	9%	1%
COc1ccc(/C=C/C(=O)Nc2ccccc2)cc1OC	-12%	1%	12%	2%	-3%	1%
CCOC(=O)c1ccc(NC(=O)Cn2ncc(Cl)c(Cl)c2=O)cc1	-12%	2.3µM*	2.3µM*	?	3%	-12%
COc1cc(/C=C(\C#N)c2nc3ccccc3[nH]2)c([N+](=O)[O-])cc1OCc1ccccc1	-9%	23µM*	18µM*	4%	12%	4%
CN(C)/C=C1\C=Cc2ccccc21	·	?	13µM*	·	·	·
COc1ccc(CNC(=O)C[C@H]2C[C@H](C(=O)N(C(C)C)C(C)C)[C@@]3(C)c4[nH]c5ccc(Cl)cc5c4CCN3C2=O)cc1OC	-8%	18µM*	18µM*	-4%	3%[56.1 µM]	-28%
C=CCn1c(N/N=C/c2ccc(O)cc2)nc2ccccc2c1=O	-15%	-37%	15µM*	-5%	8%	0%
O=S(=O)(c1ccc(OC(F)(F)F)cc1)N1CCC(c2nc3ccccc3s2)CC1	1%	11%	23%	·	0%	-12%
O=C(C[n+]1cccc2cc(Cl)ccc21)c1ccc2ccccc2c1	·	5µM*	4µM*	·	·	·
Cn1cc(S(=O)(=O)c2ccc(Cl)cc2)c(=O)c2cc(F)c(N3CCCC3)cc21	-5%	21µM*	16µM*	·	-6%	17%
CCC1CCC2(CC1)NC(=O)N(CC(=O)Nc1ccc(OC)c(Cl)c1)C2=O (stereo not drawn)	-1%	-22%	?	-1%	2%	-6%
O=[N+]([O-])c1ccc(-c2c[nH]c(=S)[nH]2)cc1	?	16µM*	?	7.5µM*	0%	?
SMILES	GCN5L2 inh	DT40 TDP1 CPT	DT40 TDP1 no CPT	PLK1 PBD block	TDP1 block	VDR inhibitor
Cc1cc(Cl)c(S(=O)(=O)N2CCCC2)cc1OCC(=O)NC1CCCCC1	-8%	15µM*	18µM*	1%	4%	15%
CC1CCCC(C)N1C(=O)COC(=O)CSc1ccc([N+](=O)[O-])cc1 (stereo not drawn)	-11%	?	?	19µM*	1%	-30%
CCc1ccccc1NC(=O)C1(S(=O)(=O)c2ccc(C)cc2)CC1	0%	-18%	-16%	-8%	1%[0.0935 µM]	19%
O=C(c1ccc2nc(N3CCOCC3)sc2c1)N1CCCC1	-22%	-4%	-10%	3%	2%	19%
Cc1cccc(CCNC(=O)C2CCC(CNS(=O)(=O)c3c(C)cc(C)cc3C)CC2)c1 (stereo not drawn)	-7%	?	16µM*	·	-3%	1%
O=C(NC(=S)Nc1ccccc1N1CCOCC1)c1ccc(-c2ccccc2F)o1	-5%	13µM*	23µM*	-1%	1%	-11%
CN(CC(CC(=O)Nc1nncs1)c1ccccc1)S(=O)(=O)c1ccc(Br)cc1 (stereo not drawn)	-1%	16µM*	?	-8%	1%	?
CCOC(=O)c1cc(-c2ccc(F)cc2)n(CCC(=O)NCc2ccc(C)cc2)c1C	-4%	?	21µM*	·	3%	9%
CC(C)(C)c1ccc(S(=O)(=O)Nc2ccc(C(O)(C(F)(F)F)C(F)(F)F)cc2)cc1	·	16µM*	16µM*	-13%	·	·
O=C(COC(=O)/C=C/c1ccccc1[N+](=O)[O-])NCC(F)(F)F	3%	-23%	-2%	-6%	5%	0%
COc1ncc2nc(-c3ccccc3)c(=O)n(C)c2n1	-13%	-8%	-3%	·	·	11%
O=C(C1CCC(=O)N(C2CC2)C1)N1CCN(c2cccc(Cl)c2)CC1 (stereo not drawn)	3%	-29%	-11%	-2%	4%	-22%
O=C(NCc1ccccn1)c1cc(-c2ccc(-c3ccccc3)cc2)nc2ccccc12	-9%	16µM*	8.2µM*	?	-3%	1%
COC(=O)c1ccc(NC(=O)c2c(NCc3ccc(OC)c(OC)c3)sc3c2CCCC3)cc1	-3%	2.9µM*	5.2µM*	·	6%	-1%
OC(CNc1nc(-c2cccnc2)nc2ccccc12)c1ccccc1 (stereo not drawn)	-4%	15µM*	23µM*	-2%	5%	9%
O=C1c2cccnc2C(Nc2ccc(F)c(Cl)c2)N1Cc1cccs1 (stereo not drawn)	-6%	-12%	22%	-14%	-5%	-7%
